# Test results as given in PubChem BioAssay (Tox21).
# Records with an inconclusive call do not appear. Where a call stands in place of a potency, no number is given. Calls of active or inactive are those of the source. Unless noted, calls come from the whole dose curve; as a rule, active = well fitted curve in the direction sought with a large enough effect in the repeat runs; inconclusive = weak or mixed curves; inactive = no such curve, though single readings can be large; an effect the other way counts as inactive or inconclusive.
# Legend:
# [1] = qHTS assay to identify aromatase inhibitors - cell viability counter screen (AID 743084);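 note: cells stimulated with testosterone during compound exposure; nearly all actives have a fitted effect of over 55% in size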; note: potency is the fitted concentration of half-maximal effect
# [2] = molecular target: Aryl hydrocarbon receptor (Homo sapiens) (UniProt P35869); test: qHTS assay to identify small molecule that activate the aryl hydrocarbon receptor (AhR) signaling pathway (AID 743085); note: nearly all actives have a fitted effect of over 15% in size; note: potency is the fitted concentration of half-maximal effect;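 for activation: HG2L7.5c1 human HepG2 liver cells with stably integrated DRE-driven firefly reporter; series mostly up to about 70 µM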
# In short: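 Compounds were tested in HepG2 hepatocellular carcinoma cells harbouring a stably integrated luciferase gene under control of 20 DREs. Increased reporter signal after 24 h treatment at 37C was taken as AhR activation.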
# [3] = qHTS assay to identify small molecule that activate the aryl hydrocarbon receptor (AhR) signaling pathway - cell viability counter screen (AID 743086); note: nearly all actives have a fitted effect of over 45% in size; note: potency is the fitted concentration of half-maximal effect
# In short: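 HepG2-AhR-luc (HG2L7.5c1) cells, 4000/well, were preincubated 5 h at 37C, exposed to compound in qHTS format for 24 hr at 37C, then given CellTiter-Fluor for 30 min; viability was read as fluorescence in the reporter wells.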
# [4] = molecular target: Peroxisome proliferator-activated receptor gamma (Homo sapiens) (UniProt P37231); test: qHTS assay to identify small molecule agonists of the peroxisome proliferator-activated receptor gamma (PPARg) signaling pathway (AID 743094; active = well fitted activation curve with a large enough effect in the signal ratio in the repeat runs, not every such curve was filed as active; the % refers to the signal ratio; note: potency is the fitted concentration of half-maximal effect)
# In short: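 Agonist activity was taken from a beta-lactamase reporter (FRET substrate, 1 h at room temperature) in HEK293H cells carrying a PPARg UAS-bla construct. Compounds in DMSO were incubated 17 h at 37C after a 5 h cell pre-incubation.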
# [5] = molecular target: Peroxisome proliferator-activated receptor gamma (Homo sapiens) (UniProt P37231); test: qHTS assay to identify small molecule antagonists of the peroxisome proliferator-activated receptor gamma (PPARg) signaling pathway (AID 743191; calls by dose curve; note: nearly all actives have a fitted effect of over 30% in size; note: potency is the fitted concentration of half-maximal effect)
# In short: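 GeneBLAzer PPARg UAS-bla HEK293H cells carrying a UAS-driven beta-lactamase reporter were plated at 3000 cells/well, preincubated 5 h at 37C, then given compound for 17 h at 37C; LiveBLAzer B/G FRET substrate was read after 1 h at room temperature.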
# [6] = qHTS assay to identify small molecule antagonists of the peroxisome proliferator-activated receptor gamma (PPARg) signaling pathway - cell viability counter screen (AID 743194); note: nearly all actives have a fitted effect of over 55% in size; note: potency is the fitted concentration of half-maximal effect
# In short: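 PPARg-UAS-bla HEK293H cells were plated, rested 5 h at 37 C, then treated with compounds plus rosiglitazone (50 nM final) for 17 h at 37 C; viability was then read by CellTiter-Glo luminescence after 30 min at room temperature.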
# [7] = qHTS assay for small molecule agonists of the antioxidant response element (ARE) signaling pathway - cell viability counter screen (AID 743203; calls by dose curve; note: nearly all actives have a fitted effect of over 55% in size; note: potency is the fitted concentration of half-maximal effect)
# In short: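 Viability counter screen: CellTiter-Glo luminescence, read after 30 min at room temperature, in ARE-bla HepG2 wells. Compound exposure lasted 16 h at 37C/5% CO2, following a 5 h pre-incubation of the cells after plating.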
# [8] = qHTS assay for small molecule activators of the heat shock response signaling pathway - cell viability counter screen (AID 743209); note: nearly all actives have a fitted effect of over 50% in size
# In short: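 Cytotoxicity counter screen run in the same wells as the heat-shock bla reporter assay: HeLa HSE-bla cells, 5 h compound exposure at 37 C, viability read by CellTiter-Glo luminescence.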
# [9] = qHTS assay for small molecule activators of the heat shock response signaling pathway (AID 743210; active = well fitted activation curve with a large enough effect in the signal ratio in the repeat runs, with a control signal flat, not every such curve was filed as active; the % refers to the signal ratio; note: series mostly up to about 63 µM)
# In short: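 Heat shock element–beta-lactamase HeLa reporter cells; qHTS with compounds for 5 h at 37 C; detection by FRET substrate fluorescence after 2.5 h at RT.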
# [10] = qHTS assay for small molecule agonists of the antioxidant response element (ARE) signaling pathway (AID 743202; active = well fitted activation curve with a large enough effect in the signal ratio in the repeat runs, not every such curve was filed as active; the % refers to the signal ratio; note: potency is the fitted concentration of half-maximal effect)
# In short: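 Following a 16 h, 37 C exposure of reporter HepG2 cells (ARE-driven beta-lactamase, 2,000 cells/well) to compounds, FRET substrate was applied for 2 h at room temperature and fluorescence intensity recorded.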
# Aryl hydrocarbon receptor (Homo sapiens), sequence (P35869 whole entry, looked up): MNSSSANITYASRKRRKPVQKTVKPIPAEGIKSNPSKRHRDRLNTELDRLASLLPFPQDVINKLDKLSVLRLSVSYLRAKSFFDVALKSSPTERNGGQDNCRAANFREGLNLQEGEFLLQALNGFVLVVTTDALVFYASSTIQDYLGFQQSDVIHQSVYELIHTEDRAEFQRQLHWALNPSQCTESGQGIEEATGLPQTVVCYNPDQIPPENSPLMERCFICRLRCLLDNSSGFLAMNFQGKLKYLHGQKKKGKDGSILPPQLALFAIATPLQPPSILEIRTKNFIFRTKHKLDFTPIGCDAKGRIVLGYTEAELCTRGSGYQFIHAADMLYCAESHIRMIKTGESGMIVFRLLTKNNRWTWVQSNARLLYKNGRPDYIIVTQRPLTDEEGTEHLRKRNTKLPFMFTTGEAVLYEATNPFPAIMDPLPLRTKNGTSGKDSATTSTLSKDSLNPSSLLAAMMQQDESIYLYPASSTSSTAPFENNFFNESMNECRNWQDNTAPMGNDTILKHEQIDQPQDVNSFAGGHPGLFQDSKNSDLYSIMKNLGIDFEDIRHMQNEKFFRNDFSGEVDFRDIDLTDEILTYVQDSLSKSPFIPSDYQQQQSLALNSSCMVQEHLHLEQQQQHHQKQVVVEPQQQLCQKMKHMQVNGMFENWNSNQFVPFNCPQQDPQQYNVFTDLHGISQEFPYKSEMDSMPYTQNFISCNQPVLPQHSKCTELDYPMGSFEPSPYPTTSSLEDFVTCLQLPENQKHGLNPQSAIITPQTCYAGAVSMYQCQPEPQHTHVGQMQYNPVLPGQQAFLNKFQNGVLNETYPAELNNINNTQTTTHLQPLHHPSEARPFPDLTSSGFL
# Peroxisome proliferator-activated receptor gamma (Homo sapiens), sequence (P37231 whole entry, looked up): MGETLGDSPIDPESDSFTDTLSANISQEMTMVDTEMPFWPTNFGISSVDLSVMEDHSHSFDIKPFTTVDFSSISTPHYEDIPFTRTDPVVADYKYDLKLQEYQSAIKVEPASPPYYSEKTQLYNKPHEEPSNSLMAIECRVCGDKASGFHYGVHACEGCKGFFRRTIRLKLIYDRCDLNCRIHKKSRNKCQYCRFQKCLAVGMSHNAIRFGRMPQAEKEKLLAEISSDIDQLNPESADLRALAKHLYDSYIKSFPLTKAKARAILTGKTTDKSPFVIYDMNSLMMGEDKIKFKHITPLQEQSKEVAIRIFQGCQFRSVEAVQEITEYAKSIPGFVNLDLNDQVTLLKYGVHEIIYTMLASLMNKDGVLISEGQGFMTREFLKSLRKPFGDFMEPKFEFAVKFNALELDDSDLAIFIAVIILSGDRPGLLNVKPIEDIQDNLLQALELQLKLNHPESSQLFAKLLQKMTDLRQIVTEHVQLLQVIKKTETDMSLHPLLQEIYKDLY
SMILES,Potency [1],Potency [2],Potency [3],Potency [4],Potency [5],Potency [6],Potency [7],Potency [8],Potency [9],Potency [10]
Cc1ccc(CO)cc1,inactive,inactive,inactive,inactive,inactive,inactive,inactive,inactive,inactive,–
CC1=Nc2ccc3ccccc3c2C1(C)C,inactive,inactive,54.5 µM (active),inactive,inactive,inactive,–,inactive,–,–
O=C(O)c1ccc(OCCCOc2ccc(C(=O)O)cc2)cc1,inactive,inactive,inactive,inactive,–,inactive,inactive,inactive,–,inactive
CCCCCCCCN,inactive,inactive,inactive,inactive,inactive,–,inactive,inactive,inactive,inactive
O=C1c2ccccc2C(=O)C1c1ccc(Br)cc1,inactive,11.9 µM (active),inactive,inactive,–,inactive,–,inactive,–,–
COC(=O)CCS,inactive,inactive,inactive,–,inactive,–,–,inactive,inactive,inactive
C=CC(=O)[O-].C=CC(=O)[O-].[Zn+2],inactive,inactive,inactive,inactive,–,inactive,inactive,inactive,–,–
C=C(C)C(=O)OCCOCCOC(=O)C(=C)C,inactive,inactive,inactive,inactive,–,inactive,inactive,inactive,inactive,–
Nc1ncnc2c1ncn2[C@H]1CC[C@@H](CO)O1,inactive,inactive,inactive,inactive,–,–,inactive,inactive,inactive,inactive
O=C(CCc1ccc(O)cc1)c1c(O)cc(O)cc1O,inactive,inactive,inactive,inactive,–,–,–,inactive,–,31.3 µM (active)
CN1C(=O)OC(C)(C)C1=O,inactive,inactive,inactive,inactive,–,inactive,inactive,inactive,inactive,inactive
C=C1C[C@@]23CC[C@H]4[C@@](C)(CCC[C@@]4(C)C(=O)O[C@@H]4O[C@H](CO)[C@@H](O)[C@H](O)[C@H]4O)[C@@H]2CC[C@]1(O[C@@H]1O[C@H](CO)[C@@H](O)[C@H](O[C@@H]2O[C@H](CO)[C@@H](O)[C@H](O)[C@H]2O)[C@H]1O[C@@H]1O[C@H](CO)[C@@H](O)[C@H](O)[C@H]1O)C3,inactive,inactive,inactive,inactive,–,inactive,inactive,inactive,inactive,inactive
CC(=O)NC1(c2cccc(F)c2)CCN(CC[C@@]2(c3ccc(Cl)c(Cl)c3)CN(c3ccccc3)C(=O)CO2)CC1,48.7 µM (active),inactive,43.4 µM (active),–,43.8 µM (active),34.8 µM (active),19.4 µM (active),inactive,inactive,–
CN1C(=O)c2ccccc2C1=O,inactive,inactive,inactive,inactive,–,–,inactive,–,–,–
CC(C)C=O,inactive,inactive,inactive,–,–,inactive,inactive,inactive,–,inactive
CN1CCCC(n2nc(Cc3ccc(Cl)cc3)c3ccccc3c2=O)CC1 (stereo not given),inactive,inactive,inactive,inactive,–,–,29.8 µM (active),inactive,inactive,–

SMILES,Potency [1],Potency [2],Potency [3],Potency [4],Potency [5],Potency [6],Potency [7],Potency [8],Potency [9],Potency [10]
C=CCc1ccccc1OCC(O)CNC(C)C (stereo not given),inactive,inactive,inactive,inactive,–,–,–,inactive,inactive,–
C=C(C)CCCC(C)CCO (stereo not given),inactive,inactive,inactive,inactive,–,–,–,inactive,inactive,–
CCCCCCCCCCC(=O)O,inactive,inactive,inactive,–,inactive,inactive,inactive,inactive,inactive,–
O=C(Nc1cccc2c(=O)cc(-c3nn[nH]n3)oc12)c1ccc(OCCCCc2ccccc2)cc1,inactive,inactive,inactive,inactive,–,inactive,29.8 µM (active),inactive,inactive,–
CCC1CO1 (stereo not given),inactive,inactive,inactive,inactive,–,–,inactive,inactive,inactive,inactive
C[C@@H](CN(C)C)CN1c2ccccc2Sc2ccccc21,inactive,inactive,inactive,inactive,–,–,inactive,inactive,inactive,–
CC(=O)[C@H]1[C@H](C#N)C[C@H]2[C@@H]3CC=C4C[C@@H](O)CC[C@]4(C)[C@H]3CC[C@@]21C,inactive,inactive,inactive,inactive,–,inactive,inactive,inactive,inactive,33.1 µM (active)
COC(=O)CS,inactive,inactive,inactive,inactive,–,inactive,inactive,–,inactive,inactive
CN(C)CCC=C1c2ccccc2C=Cc2ccccc21,inactive,inactive,inactive,inactive,–,inactive,inactive,inactive,–,–
CC1(C)[C@@H](OC(=O)CCC(=O)O)CC[C@]2(C)[C@H]3C(=O)C=C4[C@@H]5C[C@@](C)(C(=O)O)CC[C@]5(C)CC[C@@]4(C)[C@]3(C)CC[C@@H]12,inactive,inactive,inactive,inactive,–,–,inactive,–,inactive,26.6 µM (active)
O=C1C(=O)c2ccccc2C(O)=C1C1CCC(c2ccc(Cl)cc2)CC1 (stereo not given),inactive,4.03 µM (active),inactive,inactive,–,–,–,inactive,–,6.68 µM (active)
CC(C)=CC(=O)C=C(C)C,inactive,inactive,inactive,inactive,–,inactive,–,inactive,inactive,–
CCOC(=O)OC(C)OC(=O)[C@@H]1N2C(=O)[C@@H](NC(=O)[C@H](N)c3ccccc3)[C@H]2SC1(C)C (stereo not given in full),inactive,inactive,inactive,inactive,–,–,inactive,inactive,inactive,inactive
C=C1c2cccc(O)c2C(O)=C2C(=O)[C@]3(O)C(O)=C(C(N)=O)C(=O)[C@@H](N(C)C)[C@@H]3[C@@H](O)[C@H]12,inactive,inactive,inactive,inactive,–,inactive,–,inactive,inactive,inactive
O=Cc1c2ccccc2c(Cl)c2ccccc12,inactive,inactive,inactive,9.53 µM (active),–,–,inactive,inactive,–,29.9 µM (active)
